HEK293 viab = cell viability loss counter-screen | HEK-293-SNCA-luc viability, GF-AFC fluorescence, 24 h | Potency, µM (series often up to 57.1 µM), hits mostly cytotoxic | 0.12% of 150,000 active | AID 1671193; note: nearly all actives have a fitted effect of over 30% in size
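HEK-293-SNCA-luc cells (1500/well) plated 24 h, then exposed 24 h to a dilution series; GF-AFC added 30 min at 37C, fluorescence 405/540 nm; normalised to medium-only and DMSO wells, Hill fit.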
3T3 cytotox = NIH 3T3 cell cytotoxicity; NIH 3T3 viability, CellTiter-Glo ATP luminescence, 48-72 h; Potency, µM (titrated, usually from 96.7 µM), most hits filed as inhibitors; 4.3% of 94,000 active; AID 1345082; note: nearly all actives have a fitted effect of over 55% in size
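Viability of NIH 3T3 cells after 48 or 72 hr compound treatment at 37 °C was assessed by CellTiter-Glo, with luminescence imaged following a 10 min room-temperature step.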
SNCA expr inhib = SNCA gene expression inhibition; HEK-293 SNCA-luciferase knock-in, luminescence, 24 h; Potency, µM (titrated, usually from 57.2 µM), usual class: inhibitors; 0.17% of 140,000 active; note: nearly all actives have a fitted effect of over 45% in size
HEK293 tox = HEK 293 cell cytotoxicity; HEK 293 viability, ATP luminescence (CellTiter-Glo), 48-72 h; Potency, µM (highest dose often 115 µM), most hits filed as inhibitors; 6.6% of 94,000 active; note: nearly all actives have a fitted effect of over 60% in size
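CellTiter-Glo luminescence (cellular ATP) was read after 48 or 72 hr of compound exposure at 37 degree Celsius. Cells were HEK 293 plated at 250 cells/well.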
hNpr1 antagonist = blocks ANP-stimulated signaling of human Npr1 receptor | P16066 | HEK293 hNpr1 GloSensor cGMP, ANP-stimulated luminescence | Potency, µM (doses to about 46.3 µM), actives largely listed as inhibitors | 1.6% of 76,000 active; calls by dose curve; note: nearly all actives have a fitted effect of over 60% in size
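Compound pre-incubated 30 min at room temperature on GloSensor-loaded HEK293 cells stably carrying hNpr1 and the pGS-40F cGMP biosensor. Stimulation uses hNppA at 0.1 nM final; luminescence is taken at baseline and 20 min post-agonist.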
FLuc inh = Photinus pyralis luciferase inhibition; purified P. pyralis luciferase, luminescence, biochemical; Potency, µM (series often up to 115 µM), usual class: inhibitors; 2.5% of 76,000 active; note: nearly all actives have a fitted effect of over 65% in size
Target sequence (P08659 whole entry, looked up): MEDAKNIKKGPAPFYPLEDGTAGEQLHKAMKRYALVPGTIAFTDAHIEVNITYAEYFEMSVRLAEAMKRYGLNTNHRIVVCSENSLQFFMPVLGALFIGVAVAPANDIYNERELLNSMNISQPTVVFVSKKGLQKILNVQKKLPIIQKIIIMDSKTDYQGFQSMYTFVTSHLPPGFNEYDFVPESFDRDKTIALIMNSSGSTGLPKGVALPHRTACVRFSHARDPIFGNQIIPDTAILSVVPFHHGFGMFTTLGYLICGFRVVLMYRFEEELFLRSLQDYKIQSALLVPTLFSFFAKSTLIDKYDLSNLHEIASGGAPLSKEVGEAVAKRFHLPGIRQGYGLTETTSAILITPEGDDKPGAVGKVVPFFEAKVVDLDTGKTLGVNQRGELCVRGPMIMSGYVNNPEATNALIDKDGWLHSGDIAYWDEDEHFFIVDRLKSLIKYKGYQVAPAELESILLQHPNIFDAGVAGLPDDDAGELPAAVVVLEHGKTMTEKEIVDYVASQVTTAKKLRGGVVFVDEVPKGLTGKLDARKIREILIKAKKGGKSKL
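Luminescence read by CCD imager after adding enzyme (10nM final) to wells holding compound, titrated in qHTS. Substrates 10uM each D-luciferin and ATP; buffer 50mM Tris acetate pH 7.5, 10mM Mg acetate, Tween-20, BSA.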
Each line names hits and unclear results; the compound was inactive in the other large screens. Compounds with a hit are over-represented: about 7.4% of the library has one in this group of screens. Unless noted, calls come from the whole dose curve; as a rule, active = well fitted curve in the direction sought with a large enough effect; inconclusive = small, poorly fitted or top-dose-only effect, or another doubt; inactive = no such curve, though single readings can be large; an effect the other way counts as inactive or inconclusive.

CN(c1ccccc1)c1cc(=O)c2ccnc(-c3cccnc3)c2o1	3T3 cytotox 17.8µM, SNCA expr inhib inconclusive
COc1ccc(C(=O)N2CCOCC3(CN(Cc4cccc(Cl)c4)C3)C2)cc1OC	3T3 cytotox inconclusive, SNCA expr inhib inconclusive, HEK293 tox 45µM
O=C(NCc1ccccc1)c1nc2sccn2c1-c1ccc(C(F)(F)F)cc1	3T3 cytotox inconclusive, SNCA expr inhib inconclusive, HEK293 tox 40µM (no result: hNpr1 antagonist, FLuc inh)
CC(=O)Nc1cccc(-c2nc(-c3ccccc3)no2)c1	none (no result: 3T3 cytotox, HEK293 tox, hNpr1 antagonist, FLuc inh)
Cn1ccc2c(C(=O)NCCc3cnc[nH]3)nc(-c3cccc(CO)c3)cc21	3T3 cytotox inconclusive, HEK293 tox inconclusive
CC1(c2ccccc2)N(Cc2ncccn2)C(=O)OC12CCN(Cc1cccc(OC(F)(F)F)c1)CC2 (stereo not given)	3T3 cytotox 40µM, HEK293 tox 50µM
Cc1cc(C)c(CNC(=O)c2nc(-c3ccccc3C)cc3c2ccn3C(C)C)c(=O)[nH]1	HEK293 viab inconclusive, 3T3 cytotox 28µM, SNCA expr inhib inconclusive, HEK293 tox 22µM, hNpr1 antagonist inconclusive
Cc1cc(F)cc(CN2CCOc3cc([S+](=O)([O-])N(C)C)ccc3C2)c1	3T3 cytotox 39.8µM, HEK293 tox 79.4µM
COC(=O)[C@@H]1C2CC3c4[nH]c5ccccc5c4CCN3CC2CC[C@@H]1O (stereo not given in full)	none (no result: 3T3 cytotox, SNCA expr inhib, HEK293 tox, hNpr1 antagonist, FLuc inh)
OCC1(CN2CCCC2)CCN(Cc2ccc3ccccc3c2)CC1	3T3 cytotox 39.8µM, HEK293 tox 39.8µM
COc1ccc(-c2noc(-c3nc(C)no3)n2)c(OC)c1	FLuc inh inconclusive
COc1cccc(CC(=O)N2CCC3(CC2)OC(=O)N(Cc2ncccn2)C3(C)c2ccccc2)c1 (stereo not given)	3T3 cytotox inconclusive
Cc1nc2c(NC3CCN(C(=O)c4cccn4C)CC3)cccn2n1	3T3 cytotox inconclusive, HEK293 tox inconclusive
Cc1ccc(C2=NC3(CCN(C(=O)Cc4ccccc4Cl)CC3)ON2)cc1	3T3 cytotox inconclusive, HEK293 tox inconclusive
Cc1ccc(C2Cn3cnc(C(=O)N4CCC(C(=O)NC(C)c5ccccc5)CC4)c3CO2)cc1 (stereo not given)	FLuc inh 28µM
CCn1ncc(NC(=O)Cn2ncc3cc(-c4ccc(F)cc4F)ccc32)n1	3T3 cytotox inconclusive, hNpr1 antagonist 13µM, FLuc inh inconclusive
COc1ccccc1Nc1ccnc(N2CCCC(C(=O)NCc3ccc(F)c(F)c3)C2)n1 (stereo not given)	3T3 cytotox 12.6µM, HEK293 tox inconclusive (no result: hNpr1 antagonist, FLuc inh)
COc1nc2nc(CCc3ccccc3)n(C)c2cc1Nc1ccncn1	3T3 cytotox inconclusive, FLuc inh 50µM
O=C1c2ccccc2-[n+]2ccc3c([nH]c4ccccc43)c21	HEK293 viab inconclusive, SNCA expr inhib 3µM (no result: 3T3 cytotox, HEK293 tox, hNpr1 antagonist, FLuc inh)
COc1ncccc1CN1CCC2(CC1)Cc1ccccc1CNC2=O	none (no result: hNpr1 antagonist, FLuc inh)
Cc1ccc(N2C(=S)N[C@H]3[C@@H](O)[C@H](O)C[C@@H](C(=O)N4CCCCC4)[C@H]32)cc1	SNCA expr inhib inconclusive, FLuc inh 16µM
COCCN1CCCCCC(O)c2cc(C(=O)NCc3ccc(N4CCC(C)CC4)cc3)ccc21 (stereo not given)	3T3 cytotox 28µM, HEK293 tox inconclusive, FLuc inh inconclusive
O=C(c1cc2cc(F)ccc2[nH]1)N1CCC(CO)(CCCc2ccccc2)CC1	3T3 cytotox inconclusive, HEK293 tox inconclusive
COc1ccc(CN2C(=O)[C@@H]3C[C@@H](O)CN3C3(CN(C4CCC4)C3)C2=O)cc1	none
CN(c1ccccc1)c1cc(=O)c2ccnc(-c3ccnn3C)c2o1	3T3 cytotox 35.5µM, SNCA expr inhib inconclusive, HEK293 tox inconclusive
COc1cccc(C(=O)N2CC(Oc3ccc(-c4nc(-c5ccccc5)no4)cc3)C2)c1	3T3 cytotox inconclusive, HEK293 tox 22µM
CCn1cc(CN2CCCC23CCN(c2cc(C)nc4ccccc24)CC3)cn1	HEK293 viab inconclusive, 3T3 cytotox inconclusive, HEK293 tox inconclusive
CCc1nc(-c2ccc(OC3CCN(S(=O)(=O)Cc4ccccc4)C3)cc2)no1 (stereo not given)	3T3 cytotox inconclusive, HEK293 tox 44.7µM, hNpr1 antagonist inconclusive, FLuc inh inconclusive
O=C(c1cccc(O)c1)N1CCc2c(n(CCOc3ccccc3)n(-c3ccccc3)c2=O)C1	3T3 cytotox 22.4µM
CS(=O)(=O)c1ccc(CN2CCN3C(=O)N(c4ccccc4)C[C@H]3C2)cc1	3T3 cytotox inconclusive, HEK293 tox inconclusive
Cc1ccc(C2Cn3nnc(C(=O)N4CCC(C(=O)Nc5ccc(F)c(F)c5)CC4)c3CO2)cc1 (stereo not given)	HEK293 tox inconclusive, FLuc inh 40µM
COc1ccc(-c2coc3cc(O)cc(O)c3c2=O)cc1	SNCA expr inhib inconclusive (no result: 3T3 cytotox, HEK293 tox, hNpr1 antagonist, FLuc inh)
O=C(NC1CCN(c2cc(-c3ccc(F)cc3)[nH]n2)C1)c1ccccc1F (stereo not given)	SNCA expr inhib inconclusive, HEK293 tox inconclusive
Cc1cc(C)c(CNC(=O)c2nc(-c3ccc(CN(C)C)cc3)cc3[nH]ccc23)c(=O)[nH]1	3T3 cytotox 100µM, HEK293 tox inconclusive, FLuc inh inconclusive
COC(=O)C1=C(C)N=C2SC=C(CC(=O)N3CCCCC3C)N2C1c1cccc(OC)c1 (stereo not given)	HEK293 tox inconclusive
Cn1ccnc1-c1cn(CC2(c3ccccc3F)CCCC2)nn1	3T3 cytotox inconclusive, HEK293 tox inconclusive
CS(=O)(=O)c1ncc(Cl)c(C(=O)N(Cc2ccc(Cl)cc2)Cc2ccco2)n1	HEK293 viab 2.5µM, SNCA expr inhib inconclusive (no result: 3T3 cytotox, HEK293 tox, hNpr1 antagonist, FLuc inh)
O=C(NCCc1ccccc1)c1nc2sccn2c1-c1cccc(C(F)(F)F)c1	3T3 cytotox inconclusive, HEK293 tox inconclusive (no result: hNpr1 antagonist, FLuc inh)
CN(C)C[C@@H]1CN(C2CCOCC2)C[C@H]1NC(=O)c1n[nH]c2ccccc12	none
COc1ccccc1CNC(=O)C1(CCO)CCN(c2ncccn2)C1 (stereo not given)	none
O=C(NCc1ccc(F)cc1)C1c2ccccc2C(=O)N(Cc2ccccc2)C12CCCC2 (stereo not given)	3T3 cytotox 35µM, HEK293 tox 40µM
CN(CC1CCOC1)C(=O)Nc1cccc(Br)c1 (stereo not given)	none
O=C(NC1CCN(c2cc(-c3ccc(Cl)cc3)[nH]n2)CC1)c1ccncc1	3T3 cytotox inconclusive, HEK293 tox 28µM, hNpr1 antagonist inconclusive
CCCNc1cc(N2CCC(CCC(=O)N3CCN(c4ccccc4F)CC3)CC2)ncn1	3T3 cytotox inconclusive, SNCA expr inhib inconclusive, HEK293 tox inconclusive, hNpr1 antagonist 13µM, FLuc inh inconclusive
CCOc1ccccc1CN1CCOCCNC(=O)[C@H]2CCCC[C@H]21	HEK293 tox inconclusive
